Shown are actives, neighbours in structure and some others; about 0.036% of the full set was active somewhere.
LMNA splice mod: changes lamin A minigene splicing in HeLa cells | actives 0.01% (n = 200,000) | Potency, µM (doses to about 46.1 µM), for the others: at the highest dose ratio change, negative = inhibition, hits mostly inhibitors | HeLa LMNA splicing GFP/RFP minigene ratio, 48 h | AID 1487; active = well fitted inhibition curve with a large enough effect in the signal ratio, with a control signal flat, not every such curve was filed as active; inconclusive = small, poorly fitted or top-dose-only effect, or effect the other way, or a change in a side signal; the % refers to the signal ratio; note: potency is the fitted concentration of half-maximal effect; % is set by controls: 0 for no effect and ±100 for the full control effect
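S3 HeLa cells stably expressing lamin A-EGFP splicing minigene plus DsRed2, 600 cells/well, 48 h compound exposure at 37C. Laser-scanning cytometry; analysed as GFP (500-530 nm)/RFP (575-640 nm) total intensity ratio; 0.5% DMSO vehicle.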
MBNL1-CUG inh: MBNL1-poly(CUG) RNA binding inhibition; Q9NR56; TR-FRET MBNL1-His/biotin-(CUG)12 binding, 665/545 ratio; Potency, µM (doses to about 57.5 µM), inactives show top-dose activity change, negative = inhibition, actives largely listed as inhibitors; actives 0.036% (n = 280,000); active = well fitted inhibition curve with a large enough effect in the signal ratio, with a control signal flat, not every such curve was filed as active; inconclusive = small, poorly fitted or top-dose-only effect, or effect the other way, or a change in a side signal; inactive = no such curve, though single readings can be large or run the other way; the % refers to the signal ratio; note: potency is the fitted concentration of half-maximal effect; % is set by controls: 0 for no effect and ±100 for the full control effect
Target sequence (Q9NR56 whole entry, looked up): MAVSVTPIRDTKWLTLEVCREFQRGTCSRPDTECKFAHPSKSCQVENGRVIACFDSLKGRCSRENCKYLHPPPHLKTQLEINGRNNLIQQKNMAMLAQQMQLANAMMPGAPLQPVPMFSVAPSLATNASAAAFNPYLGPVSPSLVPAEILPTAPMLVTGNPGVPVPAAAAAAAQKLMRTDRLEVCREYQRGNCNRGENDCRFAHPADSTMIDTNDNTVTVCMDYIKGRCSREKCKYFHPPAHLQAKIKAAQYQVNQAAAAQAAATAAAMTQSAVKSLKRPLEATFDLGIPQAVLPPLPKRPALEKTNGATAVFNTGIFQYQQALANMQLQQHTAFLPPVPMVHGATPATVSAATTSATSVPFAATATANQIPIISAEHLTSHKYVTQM
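His-tagged MBNL1 binding to biotinylated (CUG)12 RNA was measured by TR-FRET using terbium anti-His antibody (0.055 ng/ul final) and streptavidin-XL665 (5 nM final). Compounds were titrated 92 nM to 58 uM; 60 min at room temperature.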
CBFb-RUNX1 inh: blocks binding between human CBF-beta and RUNX1; Q01196+Q13951; 230,000 tested, under 10 active; AlphaScreen CBFb-His/RUNX1-biotin binding, biochemical; Potency, µM (highest dose often 59.8 µM), inactives show at the top dose activity, negative = inhibition, usual class: inhibitors; active = well fitted curve in the direction sought with a large enough effect; inconclusive = small, poorly fitted or top-dose-only effect, or effect the other way, or another doubt; inactive = no such curve, though single readings can be large or run the other way; note: % of control where 0% means no effect
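His-tagged CBF-beta and biotinylated RUNX1 (30 nM each) were premixed 20 min at room temperature, exposed to compound for 15 min, then given nickel-chelate and streptavidin AlphaScreen beads (50 ng each). After 90 min, AlphaScreen signal was read.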
Active calls of the source: *; [ ] = dose if it differs, or a comment.

Screening O=C(NC1CCCc2ccccc21)c1ccc2c(c1)sc1nc(-c3ccccc3)cn12 (stereo unspecified) returned LMNA splice mod -4%[46 µM].
`Cc1ccc(O)c(-c2cc(-c3ccccc3F)[nH]n2)c1` gave LMNA splice mod -1%, MBNL1-CUG inh 4% and CBFb-RUNX1 inh 4%.
`O=C(CSc1nc2nccnc2c(=O)n1CCc1c[nH]c2ccccc12)Nc1ccc(F)cc1` gave LMNA splice mod 18%[46 µM].
Screening COc1ccc(C(c2c(C)n(C)n(-c3ccccc3)c2=O)c2c(C)n(C)n(-c3ccccc3)c2=O)cc1OC returned MBNL1-CUG inh 9%.
CCc1cccc(NC(=O)CCCn2c(=O)[nH]c3ccsc3c2=O)c1 was read as MBNL1-CUG inh -6%.
Screening COc1ccc(-n2nc(C(=O)Nc3cc(OC)c(OC)c(OC)c3)c(=O)n(C)c2=O)cc1 returned LMNA splice mod -6%[46 µM].
Cc1ccccc1N1CCN(S(=O)(=O)CC23CCC(CC2NC(=O)C(N)CCS(C)(=O)=O)C3(C)C)CC1 (stereo unspecified) was read as CBFb-RUNX1 inh 11%.
`CCOC(=O)CCCCC(=O)c1[nH]c(=O)[nH]c1CSc1nc(-c2ccccc2)c(C#N)c(=O)[nH]1` gave LMNA splice mod -1%, MBNL1-CUG inh 7.1µM* and CBFb-RUNX1 inh -13%.
Screening Cc1ccc(Cl)cc1NC(c1ccc(F)cc1)c1nnc(-c2ccccc2)o1 (stereo unspecified) returned LMNA splice mod -2%[46 µM].
`CCOC(=O)CCCCC(=O)c1[nH]c(=O)[nH]c1CSc1nnc2c3cc(Br)ccc3n(C)c2n1` gave LMNA splice mod -1%[46 µM], MBNL1-CUG inh inconclusive and CBFb-RUNX1 inh -1%.
For O=C(Nc1ccc(F)cc1Cl)C1CCN(c2ncnc3c2nc2n3CCCCC2)CC1 the results were LMNA splice mod 4%[46 µM].
For Cc1ccc(C)c(-n2c3nc(=O)[nH]c(=O)c-3cc3cc([N+](=O)[O-])ccc32)c1 the results were LMNA splice mod 11µM* and CBFb-RUNX1 inh 3%.
For CCc1cccc(NC(=O)CCCCCC2NC(=O)NC2C)c1 (stereo unspecified) the results were LMNA splice mod 3%[46 µM] and MBNL1-CUG inh 0.1µM*.
`Cc1ccc(NC(=O)CSc2[nH]c(=O)ncc2C)cc1` gave LMNA splice mod 11%[46 µM].
Cc1ccccc1-c1cncnc1NCc1cccnc1 was read as LMNA splice mod 1%.
Cc1ccc(C)c(N2CCN(CCCNC(=O)C3COc4ccccc4C3)CC2)c1 (stereo unspecified) was read as LMNA splice mod -26%[46 µM].
For O=C1CCC=C1C(O)c1ccccc1 (stereo unspecified) the results were CBFb-RUNX1 inh -12%.
For COc1ccc(NC(=O)NC(C)(C(F)(F)F)C(F)(F)F)cc1 the results were LMNA splice mod -4%, MBNL1-CUG inh 4% and CBFb-RUNX1 inh 4%.
COc1cccc(/C=N/NC(=O)c2cnccn2)c1O was read as MBNL1-CUG inh inconclusive and CBFb-RUNX1 inh -29%.
CCOc1ccc(-c2c(C)nn3c(C)c(C(=O)NCCc4ccccc4)cnc23)cc1OCC was read as LMNA splice mod -8%[46 µM].
For CCCC[C@@H]1CN2[C@H](c3ccc(Br)cc3)[C@@H](C)CC[C@H]2C(=O)O1 the results were CBFb-RUNX1 inh -3%[13.1 µM].
CCc1ccccc1NC(=O)CCn1cccn1 was read as LMNA splice mod 6%[46 µM].
Cc1cccc(N2CCN(C(=O)c3cnn(-c4ccc(F)cc4F)c3C3CCN(C(=O)OC(C)(C)C)CC3)CC2)c1C was read as LMNA splice mod -17%[46 µM].
Screening CCn1cc(S(=O)(=O)c2ccc(C)cc2C)c(=O)c2cc(F)c(N3CCCCC3)cc21 returned LMNA splice mod -9%[46 µM].
For COc1ccc(CN2CN(c3ccc(Cl)cc3)C(=O)N(n3cnnc3)C2)cc1 the results were LMNA splice mod 2%, MBNL1-CUG inh inconclusive and CBFb-RUNX1 inh 4%.
`CC[C@H](C)[C@H](NC(=O)[C@H](Cc1ccc(O)cc1)NC(=O)[C@@H](NC(=O)[C@H](CCCN=C(N)N)NC(=O)[C@@H](N)CC(=O)O)C(C)C)C(=O)N[C@@H](Cc1cnc[nH]1)C(=O)N1CCC[C@H]1C(=O)N[C@@H](Cc1ccccc1)C(=O)N[C@@H](Cc1cnc[nH]1)C(=O)N[C@@H](CC(C)C)C(=O)O` gave CBFb-RUNX1 inh 20%.
For O=C1/C(=C/c2cccnc2)SC(=S)N1C1CCS(=O)(=O)C1 (stereo unspecified) the results were LMNA splice mod 20µM*, MBNL1-CUG inh 19% and CBFb-RUNX1 inh 2%.
For COC(=O)C1=CO[C@@H](C)[C@@H]2CN3CCc4c([nH]c5ccccc45)[C@@H]3C[C@H]12 the results were CBFb-RUNX1 inh -16%.
Screening COc1ccc(C2=Nn3c(nnc3-c3cccc(OC)c3OC)SC2)cc1 returned CBFb-RUNX1 inh 4%.
COc1cccc([C@@H]2Oc3ccc(OC)cc3C[C@H]2OC(=O)Nc2cc(OC)c(OC)c(OC)c2)c1 was read as CBFb-RUNX1 inh -9%.
`Cc1cccc(CC(=O)NCCc2csc(-c3ccc(C(F)(F)F)cc3)n2)c1` gave LMNA splice mod 13%[46 µM].
Screening O=S(=O)(Nc1c(S(=O)(=O)c2ccccc2)c2nc3ccccc3nc2n1C1CCCCC1)c1ccccc1 returned LMNA splice mod -5% and CBFb-RUNX1 inh 4%.
Screening CC(=O)c1ccc(OC2C=CC(C#Cc3ccc(Br)cc3)OC2CO)cc1 (stereo unspecified) returned CBFb-RUNX1 inh 3%[13.1 µM].
CCOc1ccc(C2C(=O)N(C3CCCCCC3)CC(=O)N2CCc2ccc(OC)c(OC)c2)cc1OC (stereo unspecified) was read as LMNA splice mod -1%[46 µM].
`Cc1ccccc1Cn1c(=O)n(CC2CCC(C(=O)N3CCC(C)CC3)CC2)c(=O)c2sccc21` (stereo unspecified) gave LMNA splice mod -22%[46 µM].
O=c1cc(N2CCOCC2)oc2c(-c3ccccc3)cccc12 was read as LMNA splice mod 16µM* and CBFb-RUNX1 inh inconclusive.
Cc1ccc(NC(=O)N2CCN(c3nnc(C)c4c(C)n(-c5ccc(Cl)cc5)nc34)CC2)c(C)c1 was read as LMNA splice mod -12%[46 µM].
Screening Cc1cc(N2CCN(C)CC2)nc2ccc(NC(=O)c3ccc4c(c3)OCO4)cc12 returned LMNA splice mod -11%, MBNL1-CUG inh -4% and CBFb-RUNX1 inh -1%.

Bioassay records as filed in PubChem.
